Here are results for 20 molecules from PubChem BioAssay (NCATS).

Assay [1] has as its target Cellular tumor antigen p53 (Homo sapiens) (UniProt P04637). The experiment in a line: Primary qHTS for small molecule compounds that upregulate eGFP-tagged delta133p53alpha (in N-terminal) cells. (AID 2060322). Also: nearly all actives have a fitted effect of over 75% in size. Also: potency is read from the fitted curve at half-maximal effect.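 As to activation: series mostly up to about 56 µM; 0% = DMSO vehicle and 100% = reference activator.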 The following applies: NCI-H358 eGFP-delta133p53alpha fluorescence, 24 h; activation: hits give high values. The gist of the method: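 NCI-H358 cells pre-induced 24 h with 10 ng/ml doxycycline to express N-terminal eGFP-delta133p53alpha, then dosed 24 h at 37C without doxycycline; fixed, Hoechst-stained, GFP intensity by laser scanning cytometry, normalized to DMSO (0%) and 57.5 uM 5-azacytidine (100%).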

Assay [2] is described as follows: BET inhibitor-based combinations targeting novel dependencies in MECOM-rearranged (r) AML: SET-2 cell line (AID 2202231). Also: nearly all actives have a fitted effect of over 35% in size. Also: potency is read from the fitted curve at half-maximal effect.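 As to viability: plate controls were DMSO treated cells for no effect and wells without cells for full effect.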 To be noted: SET-2 AML cells viability, CellTiter-Glo luminescence, 48 h; viability: hits give low values, concentration not given here. In short, it runs like this:
(§1)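 Here, 11-point titrations of each agent were applied to 500 seeded cells and incubated 48 hr; CellTiter-Glo signal, scaled against DMSO and empty wells, was integrated as AUC, then Z-scored within the individual line.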
On the technique in general: In ATP-based viability assays light output follows the ATP content of the culture.

Assay [3] is described as follows: BET inhibitor-based combinations targeting novel dependencies in MECOM-rearranged (r) AML: OCI-AML3 cell line (AID 2202232). Also: nearly all actives have a fitted effect of over 35% in size. Also: potency is read from the fitted curve at half-maximal effect. The following applies: Potency: OCI-AML3 viability. The gist of the method: as §1
A short description of assay [4]: BET inhibitor-based combinations targeting novel dependencies in MECOM-rearranged (r) AML: MV-4-11 cell line (AID 2202233). Also: nearly all actives have a fitted effect of over 45% in size. Also: potency is read from the fitted curve at half-maximal effect. In short, it runs like this: (§2)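 Normalized to DMSO and empty-well controls, the luminescence data from CellTiter-Glo after 48 hr drug exposure were fitted across 11 concentrations. Reported metrics are area under the dose-response curve and its Z-transformed form.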

The nature of assay [5]: BET inhibitor-based combinations targeting novel dependencies in MECOM-rearranged (r) AML: HNT-34 cell line (AID 2202234). Also: nearly all actives have a fitted effect of over 35% in size. Also: potency is read from the fitted curve at half-maximal effect. In short, it runs like this: as §2
Assay [6] is described as follows: BET inhibitor-based combinations targeting novel dependencies in MECOM-rearranged (r) AML: UCSD-AML1 cell line (AID 2202235). Also: nearly all actives have a fitted effect of over 40% in size. Also: potency is read from the fitted curve at half-maximal effect. In short, it runs like this: as §2
The nature of assay [7]: BET inhibitor-based combinations targeting novel dependencies in MECOM-rearranged (r) AML: AML-191 cell line (AID 2202236; also: nearly all actives have a fitted effect of over 35% in size; also: potency is read from the fitted curve at half-maximal effect). In short, it runs like this:
as §1

A short description of assay [8]: BET inhibitor-based combinations targeting novel dependencies in MECOM-rearranged (r) AML: AML-194 cell line (AID 2202237; also: nearly all actives have a fitted effect of over 40% in size; also: potency is read from the fitted curve at half-maximal effect). The gist of the method:
as §1

Assay [9] has as its target Retinaldehyde dehydrogenase 3 (Homo sapiens) (UniProt P47895). Kind of assay: qHTS for Inhibitors of the Aldehyde Dehydrogenase Family (ALDH1A3) Primary screen (AID 2061315).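 Also: plate controls were DMSO vehicle for no effect and reference inhibitor for full effect.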 For orientation: Quantitative high-throughput screening tests each substance at several concentrations.

For orientation: viability means a read-out of living cells in per cent, often relative to untreated cells.

Several values for one entry are separate records, joined by “and”; a condition that tells them apart may be missing. Identical values can stand only once. Results filed as inconclusive are left out. Activity calls are given as the source filed them. Calls follow the shape of the dose curve; as a rule, active = well fitted curve in the direction sought with a large enough effect; inconclusive = small, poorly fitted or top-dose-only effect, or another doubt; inactive = no such curve, though single readings can be large; an effect the other way counts as inactive or inconclusive.

Cellular tumor antigen p53 (Homo sapiens), sequence (P04637 whole entry, looked up): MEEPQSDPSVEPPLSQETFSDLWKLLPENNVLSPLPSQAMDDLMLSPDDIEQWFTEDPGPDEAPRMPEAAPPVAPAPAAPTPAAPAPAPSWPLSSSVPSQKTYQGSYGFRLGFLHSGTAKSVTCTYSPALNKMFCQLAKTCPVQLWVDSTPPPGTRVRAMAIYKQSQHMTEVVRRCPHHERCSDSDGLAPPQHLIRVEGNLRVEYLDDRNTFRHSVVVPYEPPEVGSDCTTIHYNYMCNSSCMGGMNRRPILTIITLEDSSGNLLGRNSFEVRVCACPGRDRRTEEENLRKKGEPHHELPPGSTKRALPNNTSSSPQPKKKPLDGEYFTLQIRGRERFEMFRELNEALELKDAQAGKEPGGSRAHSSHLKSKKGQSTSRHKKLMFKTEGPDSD

For the molecule `CCOC(=O)[C@H](CCc1ccccc1)N[C@@H](C)C(=O)N1[C@H](C(=O)O)C[C@@H]2CCC[C@@H]21`, the activation in assay [1] is 5.08% (inactive). The viability in [2] is 108% (inactive). Besides, the Potency entry in assay [3], in [4], in assay [5], in assay [6] and in assay [7] was “inactive” throughout.

Regarding `COC(=O)C1=C(C)NC(C)=C(C(=O)OCCCN2CCC(c3ccccc3)(c3ccccc3)CC2)C1c1cccc([N+](=O)[O-])c1` (centres undefined), in [1], the activation was 2.93% (inactive). For the same molecule, the Potency in assay [2] is 18.6 µM (active); in assay [3], 29.5 µM (active); in [4] it was 10.5 µM (active); in [5], 18.6 µM (active); in [6], 14.8 µM (active); in assay [7], 26.3 µM (active). For the same molecule, the Potency in [8] was 20.9 µM (active).

Consider `CCc1cc(C(N)=S)ccn1`, for which the activation in assay [1] is -7.53% (inactive) and 9.71% (inactive). Also, the viability in [2] was 109% (inactive). Moreover, the Potency result in assay [3], in [4], in assay [5], in [6] and in assay [7] was “inactive” in each case.

For the molecule `COc1ccc2cc3[n+](cc2c1OC)CCc1cc2c(cc1-3)OCO2`, in [1], the activation is -7.97% (inactive). Moreover, the Potency in assay [2] was 16.6 µM (active); in assay [3], 4.17 µM (active); in [4], 5.9 µM (active); in assay [5], 23.5 µM (active). In assay [6], the Potency entry was “inactive”.

As for `C[C@H]1COC2=C1C(=O)C(=O)c1c2ccc2c1CCCC2(C)C`, the activation in assay [1] is -1.94% (inactive). The Potency was 20.9 µM (active) in assay [2], 20.9 µM (active) in assay [3] and 13.2 µM (active) in [4].

For the molecule `Nc1nc(Cl)nc2c1ncn2[C@@H]1O[C@H](CO)[C@@H](O)[C@@H]1F`, the activation in assay [1] is -10.7% (inactive). Also, the Potency in [2] is 0.263 µM (active); in assay [3] it was 0.148 µM (active); in assay [4] it was 0.209 µM (active); in assay [5], 0.166 µM (active); in assay [6] it was 0.0263 µM (active); in [7], 0.0742 µM (active).

`CC(C)NC[C@@H](C(=O)N1CCN(c2ncnc3c2[C@H](C)C[C@H]3O)CC1)c1ccc(Cl)cc1`: in assay [1], the Potency is 34.3 µM (active). For the same molecule, the viability in assay [2] is 102% (inactive).

Regarding `Nc1ncnc2c1nc(Cl)n2[C@@H]1O[C@H](CO)[C@@H](O)[C@@H]1O`, the activation in assay [1] is -2.08% (inactive). The Potency in assay [2] was 11.8 µM (active); in assay [3] it was 13.2 µM (active); in assay [4] it was 5.25 µM (active); in assay [5] it was 2.95 µM (active); in assay [6] it was 5.9 µM (active); in [7], 3.72 µM (active). In assay [8], the Potency is 2.63 µM (active).

As to `N#Cc1ccc(NC(=O)Nc2ccccc2Br)c2n[nH]nc12`, the activation in assay [1] is -2.35% (inactive). Besides, the viability in assay [2] is 105% (inactive). In addition, the Potency in assay [3] is 14.8 µM (active). Further, the Potency result in [4], in [5] and in assay [6] was “inactive” each time.

As to `CC1(C)O[C@@H]2C[C@H]3[C@@H]4CCC5=CC(=O)C=C[C@]5(C)[C@@]4(F)[C@@H](O)C[C@]3(C)[C@]2(C(=O)CO)O1`, in [1], the activation is -9.6% (inactive). For the same molecule, the viability in [2] is 115% (inactive). The Potency entry in assay [3], in assay [4], in [5] and in [6] was “inactive” in each case.

For the molecule `N#Cc1c(NC(=O)c2cccc3ccccc23)sc2c1CCCC2`, the Potency in [1] is 13.7 µM (active); in assay [2], 0.525 µM (active); in assay [3], 0.332 µM (active); in assay [4] it was 0.372 µM (active); in [5] it was 0.372 µM (active); in assay [6], 0.332 µM (active).

As for `c1cc(CN2CCCNCCNCCCNCC2)ccc1CN1CCCNCCNCCCNCC1`, the activation in assay [1] was 39.7% (inactive). The viability in assay [2] was 87.5% (inactive). Moreover, the Potency result in assay [3], in assay [4], in assay [5], in assay [6] and in assay [7] was “inactive” in each case.

For `OCCC#Cc1nc(-c2ccc(F)cc2)c(-c2ccncc2)n1CCCc1ccccc1`, the activation in assay [1] is 17.2% (inactive). Further, in assay [2], the viability is 100% (inactive).

In the case of `CC[C@]1(O)C[C@H]2CN(CCc3c([nH]c4ccccc34)[C@@](C(=O)OC)(c3cc4c(cc3OC)N(C=O)[C@H]3[C@@](O)(C(=O)OC)[C@H](OC(C)=O)[C@]5(CC)C=CCN6CC[C@]43[C@@H]65)C2)C1`, the activation in [1] was 54.7% (inactive). In addition, the Potency was 0.833 µM (active) in [2]; 0.166 µM (active) in assay [3]; 0.166 µM (active) in [4]; 0.209 µM (active) in [5]; 0.235 µM (active) in assay [6]; 0.263 µM (active) in [7].

In the case of `C[C@H](Nc1ncnc2nc[nH]c12)c1cc2ccc(F)cc2nc1-c1ccccn1`, in assay [1], the activation is 5% (inactive). Besides, the Potency entry in assay [9] was “inactive”. Moreover, the Potency in [7] is 18.6 µM (active).

For the molecule `C[C@H](NC(=O)Cc1cc(F)cc(F)c1)C(=O)N[C@H](C(=O)OC(C)(C)C)c1ccccc1`, the activation in assay [1] was 11.5% (inactive). In addition, the viability in assay [2] is 118% (inactive). The Potency result in assay [3], in assay [4], in assay [5], in assay [6], in [7] and in [8] was “inactive” in each case.

With `O=C1[C@H](Cc2ccc(O)cc2)N2C(=O)CCN(C(=O)NCc3ccccc3)[C@H]2CN1Cc1cccc2ccccc12`, in [1], the activation is 18.1% (inactive). Moreover, the Potency in assay [2] was 11.8 µM (active); in assay [3], 9.34 µM (active); in [4] it was 9.34 µM (active); in assay [5], 5.25 µM (active); in assay [6], 9.34 µM (active).

For the molecule `CCn1cc(C(=O)O)c(=O)c2cc(F)c(N3CCNCC3)cc21`, the activation in assay [1] was -8.37% (inactive) and 13.6% (inactive). Moreover, in assay [2], the viability is 96.1% (inactive). For the same molecule, the Potency result in assay [3], in [4], in assay [5], in assay [6], in assay [7] and in [8] was “inactive” throughout.

As for `C[C@]12CC[C@@H]3c4ccc(O)cc4CC[C@H]3[C@H]1[C@@H](O)[C@@H](O)[C@H]2O`, the activation in assay [1] is 9.46% (inactive). In assay [2], the viability was 104% (inactive). Further, the Potency entry in assay [3], in [4], in [5], in [6], in assay [7] and in assay [8] was “inactive” each time.

Consider `CCC[C@H](N[C@@H](C)C(=O)N1[C@@H]2CCCC[C@H]2C[C@H]1C(=O)O)C(=O)OCC`, for which, in assay [1], the activation was -22.1% (inactive). Also, the viability in assay [2] is 110% (inactive). Also, the Potency result in assay [3], in assay [4], in [5], in assay [6], in [7] and in assay [8] was “inactive” in each case.
